Screens as filed in PubChem.
Abeta rescue = A-beta toxicity reversal in yeast. yeast expressing A-beta42, growth rescue, OD600, 48 h; response scale: 0% DMSO, 100% iron-clioquinol control. Potency, µM (titrated, usually from 46.1 µM), most hits filed as activators. hit rate 0.063% among 410,000. AID 1347071; note: nearly all actives have a fitted effect of over 55% in size
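Growth rescue measured by 600 nm absorbance after 48 h yeast culture at 30 C with compound. Values normalized between DMSO and an equimolar ferric chloride plus clioquinol control.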
aSyn yeast inh = inhibitors of alpha-synuclein toxicity in yeast; Yeast expressing alpha-synuclein, growth rescue, BacTiter-Glo, 24 h; AID 652106; hit rate 0.14% among 370,000; Potency, µM (top dose mostly 46.1 µM), without a hit: at the highest dose growth rescue (activation), usual class: activators; note: % of control where 0% means no effect; nearly all actives have a fitted effect of over 65% in size
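Screening used galactose-induced yeast with toxic alpha-synuclein levels, exposed to compound for 24 hr at 30 deg C. Cell growth, read with BacTiter-Glo luminescence, gave the measured signal.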
Mm-Cpn inhibitor = blocks the Methanococcus maripaludis chaperonin Mm-Cpn; purified Mm-Cpn ATPase, ADP Transcreener TR-FRET; Potency, µM (series often up to 76.9 µM), without a hit: at the top dose activity, negative = inhibition, usual class: inhibitors; hit rate 0.031% among 330,000; AID 504842; note: % is set by controls: 0 for no effect and ±100 for the full control effect; nearly all actives have a fitted effect of over 80% in size
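Compound-treated chaperonin, 25 nM final, turns over 10 uM ATP at 37°C for 30 min following a 10 min preincubation; ADP generated competes with ADP-d2 for Eu-cryptate antibody, lowering FRET.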
ClpP mod = qHTS Assay for Activators of ClpP; ATP-dependent Clp protease proteolytic subunit (Bacillus subtilis (strain 168)), P80244; purified B. subtilis ClpP, FRET peptide cleavage, 20 min; Potency, µM (titrated, usually from 57.5 µM), without a hit: top-dose activity change, negative = active; hit rate 1.9% among 340,000; active = well fitted falling curve with a large enough effect; inconclusive = small, poorly fitted or top-dose-only effect; inactive = no such curve, though single readings can be large or run the other way; note: the source files actives as falling curves though it sought activators and does not explain the sign; nearly all actives have a fitted effect of over 65% in size
Target sequence (P80244 whole entry, looked up): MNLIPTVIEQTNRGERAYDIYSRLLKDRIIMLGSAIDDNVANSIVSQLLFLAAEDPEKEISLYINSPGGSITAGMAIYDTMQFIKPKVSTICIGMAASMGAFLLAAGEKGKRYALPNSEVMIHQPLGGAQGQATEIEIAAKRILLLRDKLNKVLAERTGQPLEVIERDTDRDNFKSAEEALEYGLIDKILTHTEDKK
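FRET quenching reversal measured ClpP activation: 10 microg/mL B. subtilis ClpP at pH 8 with the FRET-FV decapeptide, read at 430 nm after 320 nm excitation. The 20-min minus 0-min signal was scaled between DMSO/no-enzyme wells and ADEP (5.8 microM final).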
TDP-43 yeast inh = inhibitors of TDP-43 toxicity in yeast. TDP-43 expressing yeast growth rescue, BacTiter-Glo, 24 h. Potency, µM (series often up to 46.1 µM), inactives show top-dose growth rescue (activation), hits mostly activators. hit rate 1.8% among 410,000. AID 652104; note: % of control where 0% means no effect; nearly all actives have a fitted effect of over 50% in size
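Yeast cells expressing TDP-43 under galactose induction are exposed to compounds for 24 hr at 30 deg C. BacTiter-Glo luminescence measures growth, so protective compounds score as activators.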
FUS suppressor = FUS proteinopathy suppression in yeast; S. cerevisiae FUS-expressing, growth rescue, OD600, 24 h; Potency, µM (top dose mostly 76.6 µM), most hits filed as activators; hit rate 0.24% among 390,000; AID 1347120;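 note: plate controls were DMSO vehicle for no effect and reference control for full effect; nearly all actives have a fitted effect of over 55% in size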
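Steps: raffinose overnight preculture; dilution to OD 0.005 in 2% galactose minimal medium; compound addition (concentration series); 24hr at 30C, 99% humidity; absorbance read at 600 nm.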
The depositor's hits bear a star; i = inactive; ? = inconclusive; nt = not tested or not shown; [ ] = another dose, or the depositor's remark. Only some compounds are listed: those with a hit (about 3.6% of all), similar ones and a draw of the others. Unless noted, calls come from the whole dose curve; as a rule, active = well fitted curve in the direction sought with a large enough effect; inconclusive = small, poorly fitted or top-dose-only effect, or another doubt; inactive = no such curve, though single readings can be large; an effect the other way counts as inactive or inconclusive. Potency is the fitted concentration of half-maximal effect.

SMILES | Abeta rescue | aSyn yeast inh | Mm-Cpn inhibitor | ClpP mod | TDP-43 yeast inh | FUS suppressor
COc1ccc(-c2cc3nc(C)cc(N4CC(C)CC(C)C4)n3n2)cc1 (stereo not drawn) | i | -7% | 1% | 40µM* | -1% | i
COc1cccc(C(=O)Nc2cc(NC(=O)c3cccs3)ccc2C)c1 | i | -1% | -1% | 0% | 11% | i
Cc1cccc(NC(=O)/C(C#N)=C/c2ccc(C)o2)c1 | i | nt | nt | 1% | 30% | i
CCOC(=O)C(=Cc1cc(=O)c(OC)co1)C(=O)OCC | i | 8% | -10% | -3% | 13µM* | i
Cc1ccc(S(=O)(=O)NCc2ccc(C(=O)N3CCc4ccccc4C3)cc2)cc1 | i | 20% | -5% | 28µM* | 0% | nt
COc1cc(-c2nc3ccccn3c2/N=C/c2ccccc2)ccc1O | i | -9% | -9% | 32µM* | -2% | i
CCC1CCCCN1S(=O)(=O)c1cc(C(=O)Nc2ccc(C)c(F)c2)ccc1F (stereo not drawn) | i | nt | nt | -8% | 10% | i
CC(C)Cc1nc(C(N)=O)c2[nH]c(=O)n(-c3ccc(F)cc3)c2n1 | i | 0% | 2% | 6% | 22% | i
COc1cc(NC(=O)CSC2=Nc3ccccc3N=C(c3ccc(F)cc3)C2)cc(OC)c1 | i | nt | nt | 0% | 0% | i
O=C(NC1CCCC1)c1ccc(COc2ccccc2)o1 | nt | nt | nt | nt | nt | i
Cc1nc2c3cc(F)ccc3n(Cc3ccccc3F)c2s1 | i | -19% | 3% | nt | 11µM* | i
C(=N\n1cnnc1)/c1nc2ccccc2[nH]1 | i | -8% | -1% | 16µM* | -13% | i
Cc1ccc(C(=O)O/N=C(\N)c2ccc(Br)cc2)cc1 | i | -24% | -2% | 1% | 4µM* | nt
O=C(CC1CC2CCC1C2)N1CCN(S(=O)(=O)c2ccccc2[N+](=O)[O-])CC1 (stereo not drawn) | i | 23% | 2% | 1% | -7% | i
CCCCNC(=O)CCCCCn1c(=O)[nH]c2cc(C(=O)OC)ccc2c1=O | i | -4% | -4% | -2% | -18% | ?
N/C(=N\OC(=O)CCCOc1ccccc1)c1ccccc1 | i | 1% | 2% | 0% | 25µM* | i
C#CCOCCOCCOCCNc1nc(N2CCN(C(=O)CCCCCCCCCCNC(=O)[C@@H](CCC(=O)O)n3cc(CCCCCN)nn3)CC2)nc(N2CCN(C(=O)CCCCCCCCCCNC(=O)[C@H]([C@@H](C)CC)n3cc(CCCCCN)nn3)CC2)n1 | i | -33% | 45µM* | 1% | 2% | ?
O=C(c1cc(-c2ccncc2)nc2ccccc12)N1CCCC(C(F)(F)F)C1 (stereo not drawn) | i | -9% | nt | -2% | 4% | i
CCCC(=O)OC12CCCN(C1)/C(=C/c1ccccc1)C2 (stereo not drawn) | nt | nt | nt | nt | nt | i
CCCCc1cc(=O)oc2cc(C)cc(OC(C)C(=O)NCC3CCC(C(=O)O)CC3)c12 (stereo not drawn) | i | -6% | 0% | 5% | 2% | i
COCCCNC(=O)CSC1=Nc2ccccc2C2=NC(CC(=O)NCc3ccccc3)C(=O)N12 (stereo not drawn) | i | 1% | -1% | 28µM* | 8% | i
Cc1cc(NC(=O)COC(=O)c2nccnc2N)n(-c2ccccc2)n1 | i | -9% | 1% | nt | -21% | i
COC(=O)[C@@]12CCCN1[C@H](c1ccc(-c3ccc(OC)cc3)cc1)[C@@H]1C(=O)N(C)C(=O)[C@@H]12 | i | 1% | -23% | 0% | 22µM* | ?
COc1cccc(C(=O)c2cn(CC(=O)NCc3ccccc3Cl)c3nc(C)ccc3c2=O)c1 | i | nt | nt | 1% | 7% | i
CCNC(=S)N(CCc1cccc(C)c1)Cc1cc2cc(OC)c(OC)cc2[nH]c1=O | i | 2% | -3% | 18µM* | 12% | ?
SMILES | Abeta rescue | aSyn yeast inh | Mm-Cpn inhibitor | ClpP mod | TDP-43 yeast inh | FUS suppressor
CCN(CC)Cc1cc(C(C)=O)ccc1OCC(C)C | i | 0% | 3% | ? | -7% | nt
COc1ccc(C2=NOC(Cn3nc(-c4ccccc4)cc3C(=O)NCc3cccs3)C2)cc1 (stereo not drawn) | i | 8% | -3% | -11% | 4% | 32µM*
CCCC(=O)OC12CCCN(C1)/C(=C/c1cccc(OC)c1)C2 (stereo not drawn) | nt | nt | nt | nt | nt | i
COc1ccc(S(=O)(=O)N(C)C[C@H]2Oc3ccc(NS(=O)(=O)c4ccc(F)cc4)cc3C(=O)N([C@H](C)CO)C[C@@H]2C)cc1 | i | 2% | 0% | 0% | 28% | 32µM*
CC1Cc2ccccc2N1C(=O)c1ccc(F)c(S(=O)(=O)N2CCOCC2)c1 (stereo not drawn) | i | 16% | 0% | 28µM* | 5% | i
CC(C)c1nnc(NC(=O)CCC(=O)N2CCN(c3ccccn3)CC2)s1 | i | 5% | 2% | ? | 0% | i
O=C(CC1CC2CCC1C2)N1CCN(S(=O)(=O)c2ccccc2C(F)(F)F)CC1 (stereo not drawn) | i | 4%[1.84 µM] | 0% | 1% | 22µM* | ?
CC[C@H](CCCc1ccc(OC)cc1)CCC(=O)N1CCOCC1 | nt | nt | nt | nt | nt | i
CC(=O)Nc1ccc(NC(=S)NC(=O)c2ccc([N+](=O)[O-])cc2)cc1 | i | 0% | 1% | 6.3µM* | 10% | nt
CN(C)CCC(c1ccccc1)c1ccccn1 (stereo not drawn) | i | 13% | -3% | -1% | 8% | i
O=C(CSc1nnc(-c2ccccc2)c(-c2ccccc2)n1)Nc1ccccc1Cl | i | nt | nt | -1% | 13% | i
COc1ccc(-c2csc(C(NC(C)=O)c3ccc(F)c(F)c3)n2)cn1 (stereo not drawn) | i | 12% | nt | 0% | 35µM* | i
O=C(CSc1ncccn1)NCc1ccc(F)cc1 | i | -1% | -1% | 1% | 16µM* | i
O=C(NCc1ccccc1)C(CCc1ccccc1)n1c(=O)c(-c2cc3ccccc3[nH]2)nc2ccccc21 (stereo not drawn) | i | ? | nt | 11% | ? | i
COc1ccc(-c2cc(C(=O)N3CCCC3)c3ccccc3n2)cc1OC | i | 9% | -2% | -12% | 13% | i
CC(=O)N1CCc2c(sc(NC(=O)CSc3ccccc3)c2-c2nc3ccccc3s2)C1 | i | 4µM* | nt | -14% | 23% | ?
CCCSc1ccc2nc(-c3ccccc3)cn2c1 | i | -18% | -4% | 22µM* | -14% | nt
